The whole screen tested about 220,000 compounds, of which about 2,400 (1.1%) were called active. Entries that show only a call come without a potency. Another 7% or so got no clear call; they are omitted. Calls come from the whole dose curve; as a rule, active = well fitted inhibition curve with a large enough effect; inconclusive = small, poorly fitted or top-dose-only effect, or effect the other way; inactive = no such curve, though single readings can be large or run the other way. Many of the other results were omitted from the sample, so actives are more common in it than they were.
Assay: qHTS Multiplex Assay to Identify Dual Action Probes in a Cell Model of Huntington: Aggregate Formation (GFP); note: nearly all actives have a fitted effect of over 60% in size
Conditions: PC12 HttQ103-GFP aggregates, Acumen cytometry, 40 h; series mostly up to 9.22 µM
Procedure, shortened: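 Huntingtin Q103 exon 1–GFP aggregates in induced PC12 cells (100 nM tebufenozide) were quantified by cytometry from lysates, with compounds dosed in titration.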
Potency is the fitted concentration of half-maximal effect.

Structure (SMILES) | Potency
COC(=O)c1cc(NC(=O)c2cccnc2)ccc1N1CCOCC1 | inactive
NS(=O)(=O)c1ccc(Nc2nc(-c3ccccc3)cs2)cc1 | 11.2 µM (active)
NC(=O)c1ccc(NC(=O)COC(=O)c2ccc([N+](=O)[O-])cc2)cc1 | inactive
COc1ccc(CS(=O)/C(Cl)=C(/Cl)C(=O)Nc2ccc(OC)nc2)cc1 (stereo unspecified) | 5.01 µM (active)
O=C(Nc1ccc(N2CCOCC2)nc1)c1c(F)cccc1F | inactive
O=c1c2ccccc2nc2n1C(CSc1ccc(F)cc1)CN2 (stereo unspecified) | inactive
O=C(CSc1nc2[nH]ncc2c(=O)n1-c1ccccc1)N1CCCc2ccccc21 | inactive
CCOC(=O)c1c(-c2ccc(C)cc2C)csc1NC(=O)CSc1nnnn1C | 11.2 µM (active)
CSc1nc(N(C)NC(=O)c2cccc(C)c2)c2ccccc2n1 | 1.26 µM (active)
O=C(NNS(=O)(=O)c1ccccc1)c1cnn(-c2ccc(Cl)cc2)c1C(F)(F)F | inactive
Cn1nc(C(F)(F)F)c(-c2ccc(F)cc2)c1NC(=O)CSCC(=O)O | inactive
Clc1ncn(CCOc2ccccc2)c1Cl | inactive
O=C(O)c1cccc(NC(=O)c2cc(-c3cccc(Cl)c3)nc3ccccc23)c1 | inactive
C/C=C/C=N/NC(=O)c1ccncc1 | inactive
O=C(Cc1ccc(-c2ccccc2)cc1)NC(c1ccccc1)c1ccccc1 | inactive
C/C(=N\OCC(=O)O)c1ccc(Cl)cc1 | inactive
COc1ccc(/C=C/c2nnc(NC(=O)C(C)C)s2)cc1 | inactive
Cc1nnc(SCC(=O)N2CCc3ccccc3C2)s1 | inactive
O=C(Nc1ccc(Cl)cc1)Nc1ccc(C(=O)N2CCOCC2)cc1 | inactive
COc1ccc(S(=O)(=O)Nc2cccnc2)c(Cl)c1Cl | inactive
O=C(CNC(=O)C(c1ccccc1)c1ccccc1)N/N=C\c1ccc2c(c1)OCO2 | inactive
CC1CCCCN1S(=O)(=O)c1ccc(C(=O)Nc2nnc(-c3cccs3)o2)cc1 (stereo unspecified) | 11.2 µM (active)

Structure (SMILES) | Potency
NCCCCC(N)C(=O)O (stereo unspecified) | inactive
CCc1c(C)nc2c(-c3ccccc3)c(C)nn2c1Nc1ccc(NC(C)=O)cc1 | inactive
Brc1ccc2ncnc(NCc3cccnc3)c2c1 | 1.78 µM (active)
O=C(O)CCC(=O)Nc1nc2ccc([N+](=O)[O-])cc2s1 | inactive
O=C(Nc1ccc(N2CCN(C(=O)c3ccccc3)CC2)c(Cl)c1)c1ncn[nH]1 | inactive
Cc1cc(N2CCN(Cc3ccc4c(c3)OCO4)CC2)n2ncnc2n1 | inactive
O=C(CNCc1cccs1)Nc1cc(S(=O)(=O)N2CCCC2)ccc1Cl | inactive
Cc1cc(-c2ccc(/C=N/n3cnnc3)o2)c([N+](=O)[O-])cc1C | inactive
COCCn1c(C)cc(C(=O)CSc2ncnc3sc4c(c23)CCC4)c1C | 6.31 µM (active)
Cn1nnc(NC(=O)CSc2ncn[nH]2)n1 | inactive
O=C(c1ccccc1-c1ccccc1)N1CCOCC1 | inactive
CC(=O)NC(=S)Nc1ccc(NC(=O)c2cccnc2)cc1 | inactive
O=C(Nc1cc(Cl)cc(Cl)c1)C(NCCCO)c1ccccc1 (stereo unspecified) | inactive
O=C(Nc1cccc(Cl)c1)Nc1nnc(-c2ccccc2)o1 | inactive
CCCCCCc1cc2cc(-c3nnc(-c4ccccc4)o3)c(=O)oc2cc1O | 5.01 µM (active)
CC(C)=NN1C(=O)c2ccccc2NC1(C)C | inactive
Cc1nc(SCC(=O)N2CC(=O)Nc3ccccc32)c2c(C)c(C)sc2n1 | inactive
Cc1c(Cl)c([N+](=O)[O-])nn1CCCC(=O)Nc1cc(Cl)ccc1Cl | inactive
O=c1c2ccccc2nc2n1C(CSc1ccc(Cl)cc1)CN2 (stereo unspecified) | inactive
O=C(CSc1nc(-c2ccco2)cc(C(F)(F)F)n1)NCc1cccs1 | 15.8 µM (active)
O=C(CSc1nc(-c2ccco2)cc(C(F)(F)F)n1)N1CCc2ccccc2C1 | inactive
CCC(C)N1C(=O)S/C(=C/c2ccc(Sc3nc4ccccc4[nH]3)o2)C1=O (stereo unspecified) | 10 µM (active)

Structure (SMILES) | Potency
CC(NC(=S)NNS(=O)(=O)c1ccc(C(C)(C)C)cc1)c1ccccc1 (stereo unspecified) | inactive
CN(C)S(=O)(=O)c1ccc(NC(=O)COC(=O)Cn2[nH]c(=O)c3ccccc3c2=O)cc1 | inactive
COc1ccc(C(=O)Nc2ccc(S(=O)(=O)NC(C)C)cc2)cc1 | inactive
CCN(CC)S(=O)(=O)c1ccc(Cl)c(NC(=O)c2ccncc2)c1 | inactive
O=C(O)Cc1ccc(-c2ccccc2)cc1 | inactive
NC(=O)Cc1ccc2c(c1)[nH]c1ccccc12 | inactive
O=C(CCC(=O)Nc1ccccc1)N/N=C/c1ccccc1F | inactive
COc1cccc(OC)c1CN(C)C(=O)c1cnccc1C(F)(F)F | inactive
FC(F)(F)c1cccc(NC(=S)Nc2cccc(Cl)c2)c1 | inactive
COc1cc(OC)nc(S(C)(=O)=O)n1 | inactive
COCc1cc(=O)[nH]c(SC)n1 | inactive
CCc1ccc(S(=O)(=O)NCC(O)COc2ccc(OC)cc2)cc1 (stereo unspecified) | inactive
COCCN1C2=C(COC(C)(C)C2)C(=S)NC1c1ccccc1 (stereo unspecified) | inactive
Cc1nn(Cc2ccc(Cl)c(Cl)c2)c(C)c1NC(=O)c1cc(C2CC2)on1 | 17.8 µM (active)
CCC(=O)Nc1cccc(C2=NOC3(C2)C[C@@H](C(N)=O)N(C(=O)c2cc([N+](=O)[O-])cc([N+](=O)[O-])c2C)C3)c1 (stereo partly specified) | inactive
Cn1nc(-c2ccc(Cl)cc2)c2cc(C(=O)NCc3ccco3)sc21 | 20 µM (active)
CCOC(=O)c1c(C)nn(-c2ncccc2NC(=O)CCC(=O)O)c1C | inactive
COCCNC(=O)c1ccccc1-c1nc(-c2ccccc2Cl)no1 | inactive
CC(C)(C)OC(=O)NCCCCCC(=O)N/N=C/c1coc2ccccc2c1=O | inactive
Cc1nnc(N/N=C/c2ccccn2)[nH]c1=O | inactive
O=C(CC(O)(C(F)(F)F)C(F)(F)F)Nc1ccc(Cl)c(Cl)c1 | 5.01 µM (active)
COc1cccc2c(=O)n(CC(=O)N3CCCCCC3)ccc12 | inactive

Structure (SMILES) | Potency
COc1ccc2[nH]c(=S)cc(C)c2c1 | inactive
CC(/C=C/c1ccco1)=N/NC(=O)C1COc2ccccc2O1 (stereo unspecified) | inactive
Clc1cccc(-c2nc(NCC3CCCO3)c3ccccc3n2)c1 (stereo unspecified) | inactive
N#C/C(=C/c1ccc(-c2ccccc2[N+](=O)[O-])o1)C(=O)NCCN1CCCCC1 | inactive
CC(=O)c1ccc(NC(=S)NC(=O)CC(C)C)cc1 | inactive
O=C(CCCCCNC(=O)c1ccccc1)N/N=C/c1ccccc1 | inactive
O=[N+]([O-])/C=C1\CCCCCN1 | inactive
O=C(CSc1n[nH]c(-c2cccnc2)n1)Nc1ccnc2ccccc12 | inactive
O=c1c2ccccc2nc2n1C(CSCc1ccccc1)CS2 (stereo unspecified) | 11.2 µM (active)
CN(C)c1cc[n+](Cc2ccccc2)cc1 | 7.08 µM (active)
Cc1ccccc1NCC(=O)N/N=C\c1ccc([N+](=O)[O-])s1 | 11.2 µM (active)
C=CCN(c1ccccc1C(=O)NCC(=O)OCC)S(=O)(=O)c1ccc(C)cc1 | inactive
Cc1c(Cl)c([N+](=O)[O-])nn1Cc1ccc(C(=O)N/N=C\c2cc(Cl)ccc2O)o1 | 1.58 µM (active)
CC(C)n1cnc2c(Nc3cccc(Cl)c3)nc(N(CCO)CCCO)nc21 | inactive
O=C(Nc1nnc(COc2ccccc2)s1)Nc1ccccc1F | inactive
OCCCNc1nccc(-c2cc(Nc3cccc(Cl)c3)ncn2)n1 | 0.794 µM (active)
CCNC(=S)N1CCN(CCN=CC2=C(O)CC(C)(C)CC2=O)CC1 | inactive
CC(=O)NCC(O)c1ccc([N+](=O)[O-])cc1 (stereo unspecified) | inactive
Cc1nc(CNS(=O)(=O)c2cc([N+](=O)[O-])ccc2C)cs1 | inactive
Cc1ccc(S(=O)(=O)N2CCN(C(=O)COC(=O)c3c(C)noc3C)CC2)c(C)c1 | inactive
COc1ccc(-c2[nH]ncc2/C=N/NC(=O)c2cc(Br)ccc2O)c(OC)c1 | inactive
COc1cc2c(cc1OC)CC(=O)N(CCCN(C)C[C@H]1Cc3cc(OC)c(OC)cc31)CC2 | inactive

Structure (SMILES) | Potency
O=C(O)CSCC(=O)Nc1cccc(C(F)(F)F)c1 | inactive
CCOc1cc(N2CCOCC2)c(OCC)cc1NC(=O)COc1cccc2cccnc12 | 3.55 µM (active)
O=C(CCCN1C(=O)/C(=C\c2ccccc2)SC1=S)Nc1ccccc1O | inactive
O=C(N/N=C/c1ccc2c(c1)OCO2)c1ccc(Cn2cc([N+](=O)[O-])cn2)o1 | inactive
O=C(CC(c1ccccc1)c1cc(Cl)ccc1O)NCCN1CCOCC1 (stereo unspecified) | inactive
Cc1oc2c(c1C(=O)N1CCOCC1)C(=O)c1ccccc1C2=O | 10 µM (active)
CCc1cc(CNC(=O)CC2C(=O)NCCN2Cc2ccccc2C(F)(F)F)on1 (stereo unspecified) | inactive
Cc1c(S(=O)(=O)NCc2ccccc2)c(=O)n(C)c(=O)n1C | inactive
O=C(Cc1c(F)cccc1Cl)Nc1ncc([N+](=O)[O-])s1 | 10 µM (active)
O=C(CSc1nc2ccccc2[nH]1)c1cccs1 | inactive
C/C(Cc1ccccc1)=N\NC(=O)CNC(=O)c1ccc2c(c1)OCCO2 | inactive
CCOC(=O)c1c(C)oc(C)c(C(=O)OCC)c1=O | inactive
COC(C(=O)Nc1ccc(C(C)=O)cc1)c1ccccc1 (stereo unspecified) | inactive
C/C(=N/NC(=O)c1ccn(C)n1)c1ccncc1 | inactive
O=C(Nc1ccc2ccccc2c1)/C(=C/c1cccc(Br)c1)NC(=O)c1ccco1 | inactive
Brc1ccc(-c2nn[nH]n2)cc1 | inactive
c1coc(CNc2ncnc3ccccc23)c1 | 7.94 µM (active)
Brc1ccc(-c2n(-c3ccccn3)c3ccccc3[n+]2-c2ccccn2)cc1 | inactive
